# Experimental data published in PubChem BioAssay AID1117359 (Southern Research Institute, 2015).
# The whole screen tested about 1,500 compounds, of which about 460 (31%) were called active. The list is a sample of the results. Measured potencies and affinities stand elsewhere. Unmarked numbers belong to inactive results.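 Rule for the calls: active = viability at or below 80% at any tested concentration, marking the compound as toxic; inactive = the rest.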
# Assay: THP-1 cell cytotoxicity, dose response, cytotoxicity control for Vif-APOBEC3G degradation inhibitor project, THP-1 cells (AID 1117359)
# Details: THP-1 viability, CellTiter-Glo luminescence, 72 h; series mostly up to 40 µM; viability: at the top concentration
row,Compound,viability [%]
1,O=[N+]([O-])c1cc2oc3c(c2c(C=NCc2ccncc2)c1O)CCCC3,110
2,COc1cc2c3c(c1OC)C1(C=CC(=O)C=C1)CC3N(C(=O)CCC(=O)O)CC2 (stereo unspecified),103
3,Oc1ccc(-c2cn3c(n2)SCC3)cc1O,97.9
4,O=C(CCCCl)Nc1nc(-c2ccc3c(c2)OCCO3)cs1,98.4
5,COc1ccc(OC)c(N/C(C)=C/C(=O)c2ccc(C)o2)c1,89.8
6,COc1ccc(O)c(N)c1,99.5
7,CCCCCC#CCC#CCC#CCC#CCCCC(=O)O,83
8,CC(=O)Nc1cccc(-c2cc(-c3c(Cl)cccc3Cl)no2)c1,95.7
9,COc1ccc(NC(=O)/C=C/c2ccc(S(=O)(=O)N3CCOCC3)cc2)cc1,97.8
10,Cc1cc(-c2n[nH]c(=S)n2/N=C/C=C/c2ccco2)n[nH]1,108
11,COc1ccc(C)cc1NC(=O)COC(=O)CCC(=O)c1cccs1,106
12,N#Cc1ccccc1CN1C(=O)S/C(=C/c2cccn2-c2ccc(C(=O)O)cc2)C1=O,109
13,O=C(NCC(c1ccco1)N1CCCC1)c1cccc(S(=O)(=O)N2CCCCC2)c1 (stereo unspecified),89.7
14,COc1cc(C(C2C(=O)CC(C)(C)CC2=O)C2C(=O)CC(C)(C)CC2=O)cc(OC)c1OC,96
15,COCCNC(=O)Nc1ccc2nc(-c3ccco3)c(-c3ccco3)nc2c1,114
16,O=C(NC1CC1)c1cc(-c2ccco2)nc2ccccc12,87.3
17,CC(C)CN(C(=O)CN1CCN(S(=O)(=O)c2ccccc2)CC1)c1c(N)n(CC(C)C)c(=O)[nH]c1=O,118
18,COC(=O)[C@@]1(Cc2ccc(OC)cc2)[C@H]2c3cc(C(=O)N(C)C)n(C[C@H](O)CO)c3C[C@H]2CN1C(=O)c1ccccc1,83.2
19,Cc1nc(C)c(C(=O)Nc2nc3c(C)cccc3s2)o1,92.6
20,O=C(Nc1nnc(C2CC2)s1)c1ccc(S(=O)(=O)c2ccccc2)cc1,94.8
21,S=c1[nH]nc(COc2ccc(Cl)cc2)o1,103
22,CCCCCCNS(=O)(=O)c1ccccc1Br,87
23,Clc1ncnc2scc(-c3ccccc3)c12,84.7
24,Nc1ccc(S(=O)(=O)c2cc(O)c3ccccc3c2O)cc1,89.9

row,Compound,viability [%]
1,CCOC(=O)/C(C#N)=C/c1c(OCC)n(CC)c2ccccc12,91.8
2,COc1ccc(CCN2C(=O)CC(Nc3ccc(N4CCOCC4)cc3)C2=O)cc1OC (stereo unspecified),96.4
3,O=C1CCC(CCC(=O)N2CCCC(C(=O)c3ccc4c5c(cccc35)CC4)C2)=NN1 (stereo unspecified),81.3
4,Nc1cc(N)c(OCC(F)(F)F)cc1OCC(F)(F)F,98.8
5,CC(=O)c1ccc2c(c1)C1C=CCC1C(c1ccncc1)N2 (stereo unspecified),86.5
6,Cc1cccc(Cc2nnc(CCC(=O)N(C)C3CCOC3)o2)c1 (stereo unspecified),95.4
7,CCCCn1c(N)c(N(CCC(C)C)C(=O)C2=NN(c3cc(C)ccc3C)C(=O)CC2)c(=O)[nH]c1=O,89.7
8,CNc1ccc(Br)cc(C(=O)/C=C/c2cc(OC)ccc2OC)c1=O,82.2
9,COc1ccccc1NS(=O)(=O)c1cccs1,92.4
10,CN(C)S(=O)(=O)c1cccc(NC(=S)N/N=C/c2ccc(O)c(O)c2O)c1,92.7
11,Cc1ccc(C=C2C(Cl)=C(Cl)C(Cl)=C2Cl)cc1,91
12,COC(=O)COc1ccc(S(=O)(=O)Nc2ccc(C(N)=O)cc2)cc1C,97.2
13,O=C1CSC(c2cccnc2)N1Cc1cccnc1 (stereo unspecified),109
14,Cc1cc(C)c(C(=O)/C=C/c2ccco2)c(=O)[nH]1,88.5
15,N#CC(C#N)=Cc1cccn1-c1ccc(C(=O)O)cc1,101
16,CCOC(=O)CN(C(=O)CSc1nnc(COc2ccc(OC)cc2)n1CC)c1ccccc1,87.8
17,O=C(O)CCCNc1cc(N2CCC3(CC2)OCCO3)c2noc3c2c1C(=O)c1ccccc1-3,89.7
18,Cc1ccc(NC(=O)CSc2nc(CSc3ccc(C)cc3)cc(=O)[nH]2)cc1,103
19,COc1ccc(N(CC(=O)NCCC2=CCCCC2)S(=O)(=O)c2ccccc2)cc1,83.4
20,COc1cc([N+](=O)[O-])c(N2CCOCC2)c([N+](=O)[O-])c1OC,87
21,CC(C)C1Nc2ccc(C(=O)O)cc2C2C=CCC21 (stereo unspecified),87.3
22,O=C1NN(c2ccc(Cl)cc2)C(=O)/C1=C\c1ccc(-c2cccc(C(=O)O)c2)o1,97.9
23,Fc1cc(F)cc(NC(=S)NCCCN2CCOCC2)c1,106
24,CC(C)OP(=O)(OC(C)C)C(O)c1ccc(N(C)C)cc1 (stereo unspecified),111

row,Compound,viability [%]
1,Cc1ccc(Oc2ccc(/C=N/O)cn2)cc1,89.2
2,CCOC(=O)C(C#N)(Cc1ccc2ccccc2n1)Cc1ccc2ccccc2n1,83.9
3,O=C(CCl)N1N=C(c2ccco2)CC1c1ccco1 (stereo unspecified),108
4,Cc1cccc(NC(=O)CNC(=O)c2cccc(-n3cccc3)c2)c1C,95.8
5,C/C(N)=C(/C#N)C(=O)CSc1nnc(Nc2c(C)cccc2C)s1,92.9
6,O=C(O)CCCCC1SCC2NC(=O)NC21 (stereo unspecified),118
7,CN(C(=O)CSc1ncnc2sccc12)C1CCCCC1,93.3
8,O=C1/C(=C/C=C/c2ccco2)SC(=S)N1c1ccc(O)cc1,83.6
9,O=C(O)CC(C(=O)O)N1C(=O)/C(=C/C=C/c2ccco2)SC1=S (stereo unspecified),97.4
10,CC(C)(C)C1CCC(OC(=O)C[N+]2(C)CCCCC2)CC1 (stereo unspecified),82.8
11,CCOc1ccccc1C(=S)NC1CCCCC1,101
12,Cc1nn(CC(=O)NC2CC2)c(C)c1S(=O)(=O)N(C)C,102
13,CC(C)(C)c1cc(N/C=C\c2nnnn2-c2ccc(Br)cc2)no1,102
14,CC1CCN(Cc2c(O)ccc3c2O/C(=C\c2ccco2)C3=O)CC1,85.3
15,CCCSC1=N/C(=C\c2ccc([N+](=O)[O-])o2)C(=O)S1,98.9
16,O=C1OC(c2ccc(F)cc2)=C/C1=C\c1ccc([N+](=O)[O-])o1,88
17,CCOc1ccc(NC(=O)C2CCCN(S(=O)(=O)c3c(C)n[nH]c3C)C2)cc1 (stereo unspecified),102
18,Cc1ccc(C)c(/C(O)=C2/C(=O)C(=O)N(CCN3CCOCC3)C2c2ccco2)c1 (stereo unspecified),99.1
19,CNc1ccc(Br)cc(C(=O)/C=C/c2ccc(OC)cc2OC)c1=O,98.3
20,CC(=O)c1c(C)[nH]c(C(=O)OCC(=O)C(C)(C)C)c1C,92.6
21,COC(=O)c1sccc1NC(=O)CC1C(=O)NCCN1C(=O)Nc1ccccc1 (stereo unspecified),101
22,COc1ccc(NC(=O)O/N=C/c2ccccc2Cl)cc1,102
23,N#C/C(=C/c1ccc(Br)o1)C(N)=S,85.2
